From PubChem
A selection: hits, their analogues and other compounds. The true share with any hit is near 12%.
Sm TGR block: inhibitors of Schistosoma mansoni thioredoxin glutathione reductase | purified TGR, DTNB reduction, TNB absorbance 405 nm | Potency, µM (highest dose often 114 µM), for the others: at the highest dose activity change, negative = inhibition, hits mostly inhibitors | 360,000 compounds, 3% hits; active = well fitted inhibition curve with a large enough effect; inconclusive = small, poorly fitted or top-dose-only effect; inactive = no such curve, though single readings can be large or run the other way; note: potency is the fitted concentration of half-maximal effect; % is set by controls: 0 for no effect and ±100 for the full control effect; nearly all actives have a fitted effect of over 60% in size
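First, TGR (20 nM dispensed) and NADPH were mixed with compound. Second, a 15 min room-temperature incubation followed. Third, further NADPH and then DTNB were added to start the reaction. Finally, TNB absorbance was monitored kinetically.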
Shiga inhibitor: blocks Shiga toxin action in Vero cells; Vero cells, Shiga toxin protein synthesis inhibition reporter; 290,000 compounds, 9.2% hits; inhibition, % at 38.7 µM; AID 2315; in the data active = inhibition mostly above about 28%, no sharp cut-off; inactive = mostly below about 43%; note: 0% is about no effect
FMDV inh: blocks foot and mouth disease virus. FMDV antiviral cell-based qHTS. Potency, µM (top dose mostly 57.9 µM), inactives show top-dose activity change, negative = inhibition, hits mostly inhibitors. 410,000 compounds, 1.2% hits. AID 1159524; calls by dose curve; tested in HEK293T cells; note: read-out not given here; potency is the fitted concentration of half-maximal effect; % is set by controls: 0 for no effect and ±100 for the full control effect; nearly all actives have a fitted effect of over 45% in size
Cycloheximide cs: affects cycloheximide protein synthesis inhibition readout, counter-screen; cell reporter, cycloheximide protein synthesis inhibition counterscreen; max response, %; 300,000 compounds, 12% hits; in the data active = max response mostly above about 13%, no sharp cut-off; inactive = mostly below about 14%; note: read at 38.3 µM for the half of the compounds with a filed dose; 0% is about no effect
Active calls of the source: *; u = inconclusive; x = not tested or not shown; + = active, no number; ! = a repeat was not active.

SMILES | Sm TGR block | Shiga inhibitor | FMDV inh | Cycloheximide cs
Cc1cc(NC(=O)c2nn(C)c(C)c2[N+](=O)[O-])no1 | 10% | 18 | -6% | -2
COc1ccc(C(=O)N2CC(=O)Nc3ccc(C)cc3C2c2ccccc2)c(OC)c1 (stereo not given) | 4% | x | 9% | x
Cc1ccccc1CSCC(=O)NCc1ccco1 | u | 36* | 14% | 21
O=S(=O)(Nc1ccc2c(c1)OCCO2)c1cccs1 | 1% | 83* | x | 54*
COc1ccc(OC)c(NC(=O)CC2Oc3ccccc3NC2=O)c1 (stereo not given) | 9% | 28 | 48% | 14*
CC(=O)Nc1ccc(S(=O)(=O)Nc2nc3ccccc3s2)cc1 | -13% | -24 | 135% | 5
COc1cccc2cc(-c3ccnc(N)n3)oc12 | 2% | 107* | 39% | 33*
CSc1nnc(-c2ccccc2N=Cc2c(C)[nH]n(-c3ccc4ccccc4c3)c2=O)c(=O)[nH]1 | 2% | 37 | -2% | 33*
COc1ccccc1CN(Cc1ccco1)c1cnc(S(C)(=O)=O)nc1C(=O)Nc1ccccc1Cl | 0% | x | -14% | x
COc1cc(=O)n2c(c1C(=O)NC(C)c1ccco1)CCN(C(=O)c1[nH]c(C)cc1C)CC2 (stereo not given) | x | x | -7% | x
Cc1ccc(NC(=O)c2cc(S(=O)(=O)N3CCCCC3)c[nH]2)cc1N(C)C | 1% | x | -1% | x
CC1(C)N=C(SCC(=O)Nc2ccc(Cl)cc2)C(c2ccc(Cl)cc2)=N1 | -8% | 9 | 22µM* | 4
O=C1NN(c2ccccc2)C(=O)/C1=C/c1coc2ccccc2c1=O | -17% | 54* | u | 81*
C[CH2][Hg][S]c1ccccc1C(=O)O | x | x | 28µM* | x
CCOC(=O)CN(Cc1ccccc1)C(C(=O)NC1CCCCC1)c1ccc(OC)cc1 (stereo not given) | -11% | x | -6% | x
COc1cc(/C=N/Nc2nncn2N)ccc1OCc1c(C)no[n+]1[O-] | -30% | 25 | 7% | 13*
Cc1ccc(C)c(CNC(=O)C2CCN(c3nc4ccccc4nc3C(F)(F)F)CC2)c1 | 13% | x | -8% | x
COc1ccc2c(c1)c1c(c(=O)n(Cc3ccccc3)c(=O)n1Cc1cc(C)ccc1C)n2C | -1% | x | -16% | x
CNc1oc(-c2ccc(OCc3ccccc3)cc2)nc1C#N | -13% | 38 | 23% | 24*
O=C(COC(=O)c1cc(S(=O)(=O)N2CCOCC2)ccc1Cl)NCc1ccco1 | -32% | x | -10% | x
Cc1ccc(C2C=C(c3ccccc3)Nc3nc(NS(=O)(=O)c4ccccc4)nn32)cc1 (stereo not given) | 35µM* | x | -10% | x
Cc1ccc(-c2nc(N)sc2C)cc1 | -2% | 33* | 33% | 15*
Cc1sc(NC(=O)COc2ccccc2)c(C#N)c1C | 10% | 96* | 12% | 41*
CCN(CC)Cc1c(O)ccc2occ(C(=O)c3ccccc3)c12 | -10% | 78* | -7% | 39*
Cc1ccc2cc(C#N)c(SCC(=O)NCC3CCCO3)nc2c1 (stereo not given) | -24% | 24 | 5% | -4
SMILES | Sm TGR block | Shiga inhibitor | FMDV inh | Cycloheximide cs
CN(Cc1ccco1)C(=O)c1cc(NC(=O)C2CCC2)c2c(c1)nc(-c1ccncc1)n2C | x | x | 1% | x
COc1cccc(OCc2cc(C(=O)N(C)Cc3nccn3C)no2)c1 | -2% | 136* | 70% | 53*
CCc1oc2ccccc2c1C(=O)CCN1CCCCC1 | 7.9µM* | 18 | -13% | 0
Cc1cc(C(=O)Nc2nc(-c3ccccn3)cs2)ccc1[N+](=O)[O-] | -4% | 72 | 3% | 28*
Cc1ccc(-n2nnnc2-c2ccco2)cc1 | -7% | 6 | -5% | 3
CCCc1nnc(NC(=O)c2cc3ccccc3oc2=O)s1 | -1% | 10 | -5% | -1
CC1(OC(=O)C2CCCC2)C(=O)C=C2C=C(c3ccsc3)N(Cc3ccco3)C=C2C1=O (stereo not given) | 25µM* | 29 | -3% | 0
CCC(Nc1ccc(-c2nc(-c3ccccn3)no2)cc1[N+](=O)[O-])c1ccccc1 (stereo not given) | 0% | x | 0% | x
O=C(CN1C(=O)CC(c2ccccc2)=Nc2ccccc21)NCc1ccccc1 | -10% | 16 | 7% | -2
C=C1CC2(CC(c3ccccc3)OC(c3ccccc3)C2)OC1=O (stereo not given) | x | x | 22µM* | x
CC(C)CNC(=O)CCCc1ccccc1 | -2% | 35* | 26% | 43*
Cc1csc2c(=O)sc(NC(=O)c3ccco3)nc12 | -17% | 19 | 15% | 9
Cc1ccc(CNC(=O)/C=C/c2ccc(Br)o2)cc1 | 8.9µM* | -5 | 9% | 4
O=C(NC1CCCCC1)c1n[nH]c2c1CCCCC2 | -3% | x | 14µM* | x
Cn1cc(CN2CCC[C@H]2CO)c(-c2cccc(Cl)c2)n1 | 14% | -10 | -7% | 27*
C=CCn1c(C)cc(C(=O)CN2NS(=O)(=O)c3ccccc3C2=O)c1C | 9% | 87* | 5% | 33*
CCN(c1ccccc1)S(=O)(=O)c1cc(C(=O)Nc2ccc(Br)cc2)ccc1F | 7% | 65* | 18µM* | 14*
COc1cc2c(cc1O)-c1ccccc1CN(C)C2 | x | x | -5% | x
CCN(CC(=O)NCc1ccc(Cl)cc1)C(=O)c1ccc(S(=O)(=O)NCc2ccco2)cc1 | -16% | 67* | -14% | 59*
Cc1nc2cc(NC(=O)[C@@H]3C[C@@H](Sc4ccccn4)CN3Cc3ccc4c(c3)OCCO4)ccc2s1 | x | x | 4% | x
CCCCC1=CC2=CC(=O)C(C)(OC(=O)C3CCCC3)C(=O)C2=CO1 (stereo not given) | 40µM* | 19 | -19% | -8
CCOC(=O)CNC(=O)CSc1nc(-c2ccccc2)ns1 | -10% | 6 | 19% | 9
Fc1cccc(CSc2nnc3c(n2)[nH]c2ccccc23)c1 | -6% | 44 | -1% | 19*
Cc1oc(-c2ccccc2F)nc1CS(=O)CC(=O)NCc1cccs1 (stereo not given) | -30% | -8 | 22% | -6
Cc1ccc2c(c1)nnn2C1CCN(S(=O)(=O)c2cccc(S(=O)(=O)N(C)C)c2)CC1 | 5% | -22 | 18µM* | 8
SMILES | Sm TGR block | Shiga inhibitor | FMDV inh | Cycloheximide cs
CCN(CC)CCCNC(=O)c1cc(-c2ccc(Cl)cc2)on1 | -8% | 6 | 16% | 1
Cc1ccc2c(c1)nc(SCC(O)c1ccc(Br)cc1)n2C (stereo not given) | -3% | x | -9% | x
Cc1cc(C)c(NC(=O)Cn2c(=O)nc(-c3ccccc3)c3cc(Cl)ccc32)c(C)c1 | -1% | x | -1% | x
CCOC(=O)CCc1c(C)c2ccc(OCC(=O)OC(C)C)cc2oc1=O | -4% | + | 11% | 34*
Cc1ccc2oc(=O)n(CCCOc3ccc(Cl)cc3)c2c1 | -1% | x | -11% | x
CN1CCC(Oc2ccc(Sc3ccccc3)cc2)CC1 | 4% | 63* | 18% | 68*
CC(=O)C1=NN(c2ccccc2)C(c2cccs2)N1c1ccc(N(C)C)cc1 (stereo not given) | 0% | 15 | 16µM* | 15
CC(=O)OCc1cnc(C)c2oc(=O)c(C(=O)Nc3cccc(F)c3)cc12 | 0% | x | -6% | x
CCOc1ccc(C2C(C(=O)Nc3ccc(C)cc3C)=C(C)Nc3c(C(=O)Nc4ccc(C)cc4)cnn32)cc1OC (stereo not given) | 5% | x | -11% | x
Cc1c(C(=O)N(C)C2CCOC2)sc2ncnc(NCc3ccc4c(c3)OCO4)c12 (stereo not given) | x | x | 11% | x
